Assay [1] can be described thus: Nuclear factor erythroid 2-related factor 2/antioxidant responsive element (Nrf2/ARE) small molecule agonists: luciferase reporter gene qHTS assay in human keratinocytes (AID 1919969). Also: potency is read from the fitted curve at half-maximal effect; nearly all actives have a fitted effect of over 35% in size. A general note: In a reporter assay the amount or activity of a reporter protein is the signal.
Assay [2] addresses Gonadotropin-releasing hormone receptor (Homo sapiens) (UniProt P30968). As to the kind of experiment: Human gonadotropin-releasing hormone receptor (GnRHR) small molecule agonists, calcium flux assay in GnRHR-HEK293 cells (AID 1920063). Also: nearly all actives have a fitted effect of over 35% in size. In short, it runs like this:
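Calcium flux, agonist mode, human GnRHR stably integrated in HEK293; dye 1 h at 37 C before compound; Ex/Em=480/540 kinetic read, 3 min; 15 concentrations, triplicate.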

The target of assay [3] is KiSS-1 receptor (Homo sapiens) (UniProt Q969F8). As to the kind of experiment: Human kisspeptin (KISS1R) small molecule agonists, calcium flux assay in KISS1R-HEK293 cells (AID 1920064; active = well fitted activation curve with a large enough effect in the repeat runs). In short, it runs like this:
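Triplicate 15-concentration series were applied to dye-loaded human KISS1R HEK293 cells, and agonist-evoked calcium fluorescence was captured for 3 min.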
On the technique in general: Calcium assays in cells follow changes in intracellular calcium, usually with a dye or a luminescent sensor.

Assay [4] can be described thus: G protein-coupled receptor (GPCR) small molecule agonists, calcium flux assay: HEK293 wild type cell line counter screen (AID 1920065). The method, boiled down:
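Non-specific calcium responders were flagged by adding DMSO-dissolved compounds to dye-loaded cells and reading 480/540 nm fluorescence each second for 3 min; ATP served as positive control.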

Assay [5] is described as follows: p53 small molecule agonists, cell-based qHTS assay with human liver microsomes (AID 1963577).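 Also: p53 response element beta-lactamase reporter cells with liver microsomes plus NADPH.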 The method, boiled down: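 Reporter activation was measured by LiveBLAzer fluorescence intensity in p53RE-bla cells, which had been exposed to compounds for 16 h at 37 C alongside 0.5 mg/mL human liver microsomes and 0.5 mg/mL NADPH (final concentrations).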
Background: Quantitative high-throughput screening tests each substance at several concentrations.

Assay [6] can be described thus: p53 small molecule agonists, cell-based qHTS assay with rat liver microsomes (AID 1963578). The method, boiled down: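 Compound in DMSO added to p53RE-bla cells 5 h post-plating; rat microsomes/NADPH 0.5 mg/mL final; 16 h, 37 C; LiveBLAzer 2 h RT.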
A short description of assay [7]: p53 small molecule agonists, cell-based qHTS assay with rat liver microsomes: qHTS cell viability counter screen (AID 1963580). Also: nearly all actives have a fitted effect of over 45% in size. In short, it runs like this: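 After the beta-lactamase ratio was read, CellTiter-Glo was added to the same wells and luminescence measured at 30 min; cells had been treated 16 h at 37 C with compounds, rat liver microsomes and NADPH (0.5 mg/mL final each).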

A short description of assay [8]: p53 small molecule agonists, cell-based qHTS assay: qHTS cell viability counter screen (AID 1963581). Also: nearly all actives have a fitted effect of over 45% in size. In short, it runs like this: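 Multiplexed with the reporter read, a CellTiter-Glo step (30 min, room temperature) gauges ATP-based viability of HCT-116 p53RE-bla cells after 16 h compound incubation at 37 C.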
Assay [9] can be described thus: p53 small molecule agonists, cell-based qHTS assay (AID 1963582; active = well fitted activation curve with a large enough effect in the signal ratio in the repeat runs, not every such curve was filed as active; the % refers to the signal ratio). In short, it runs like this: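 Beta-lactamase reporter cells (p53RE-bla) treated with compounds for 16 h at 37 C; FRET substrate, 2 h, room temperature; fluorescence intensity.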
Assay [10] concerns the target 5-hydroxytryptamine receptor 2A (Homo sapiens) (UniProt P28223). The experiment in a line: 5-hydroxytryptamine receptor 2A (HTR2A) small molecule antagonists, cell-based qHTS assay (AID 1963586). Also: nearly all actives have a fitted effect of over 45% in size. The method, boiled down: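 CHO cells stably expressing human HTR2A were plated for 18 h at 37 C, then loaded with calcium dye for 1 h. Compounds were preincubated 5 min at room temperature before DOI (4 nM solution) was added. Kinetic fluorescence was read for 3 min.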

The target is the same in assay [11]. The experiment in a line: 5-hydroxytryptamine receptor 2A (HTR2A) small molecule agonists, cell-based qHTS assay (AID 1963587). Also: nearly all actives have a fitted effect of over 30% in size. The method, boiled down:
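CHO cells stably expressing human HTR2A, plated 18 h, loaded with calcium dye 1 h at 37 C. Agonist mode: compounds added and intracellular calcium fluorescence recorded kinetically for 2 min at 1 sec intervals.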

In assay [12] the target is Muscarinic acetylcholine receptor M1 (Homo sapiens) (UniProt P11229). The experiment in a line: Cholinergic receptor muscarinic 1 (CHRM1) small molecule antagonists, cell-based qHTS assay (AID 1963588). Also: nearly all actives have a fitted effect of over 40% in size. In short, it runs like this:
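Compounds were tested at 15 concentrations in three independent runs. Dye-loaded CHRM1-CHO cells were exposed 5 min at room temperature before stimulation by acetylcholine added at 50nM. Intracellular calcium was read kinetically on FDSS for 3 min.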

The target is the same in assay [13]. The experiment in a line: Cholinergic receptor muscarinic 1 (CHRM1) small molecule agonists, cell-based qHTS assay (AID 1963589). Also: nearly all actives have a fitted effect of over 35% in size. In short, it runs like this: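 qHTS, 15-point titration, 3 independent runs: compounds pin-transferred onto dye-loaded CHRM1-CHO cells (human M1), calcium fluorescence followed every second to detect agonism.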
Assay [14] can be described thus: cAMP Responsive Elements (CRE) small molecule agonists, cell-based qHTS assay (AID 1963590). The method, boiled down:
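Quantitative HTS for CRE agonists: HEK 293T CRE-bla cells, overnight plating, 3 h compound incubation at 37 C/5% CO2, then 2 h room-temperature LiveBLAzer B/G FRET substrate loading.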

A short description of assay [15]: cAMP Responsive Elements (CRE) small molecule antagonists, cell-based qHTS assay (AID 1963591; active = well fitted inhibition curve with a large enough effect in the signal ratio in the repeat runs, not every such curve was filed as active; the % refers to the signal ratio). The method, boiled down:
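Fluorescence intensity from cleaved LiveBLAzer B/G substrate (2 h, room temperature) quantified CRE-bla activity in HEK 293T cells exposed 3 h to compound with 0.25 uM final NKH477.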

The target in assay [16] is Beta-2 adrenergic receptor (Homo sapiens) (UniProt P07550). As to the kind of experiment: Adrenergic beta2 receptor (ADRB2) small molecule antagonists, cell-based qHTS assay (AID 1963592). Also: series mostly up to about 92 µM; nearly all actives have a fitted effect of over 50% in size. In short, it runs like this: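 Assay format: CHO-ADRB2 cells, 18-20hr seeding at 37C/5% CO2, then compound plus 1nM isoproterenol agonist mix for 0.5hr RT. Homogeneous time-resolved fluorescence cAMP detection after 1hr, expressed as 665/615 nm ratio.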
Beta-2 adrenergic receptor (Homo sapiens), sequence (P07550 whole entry, looked up): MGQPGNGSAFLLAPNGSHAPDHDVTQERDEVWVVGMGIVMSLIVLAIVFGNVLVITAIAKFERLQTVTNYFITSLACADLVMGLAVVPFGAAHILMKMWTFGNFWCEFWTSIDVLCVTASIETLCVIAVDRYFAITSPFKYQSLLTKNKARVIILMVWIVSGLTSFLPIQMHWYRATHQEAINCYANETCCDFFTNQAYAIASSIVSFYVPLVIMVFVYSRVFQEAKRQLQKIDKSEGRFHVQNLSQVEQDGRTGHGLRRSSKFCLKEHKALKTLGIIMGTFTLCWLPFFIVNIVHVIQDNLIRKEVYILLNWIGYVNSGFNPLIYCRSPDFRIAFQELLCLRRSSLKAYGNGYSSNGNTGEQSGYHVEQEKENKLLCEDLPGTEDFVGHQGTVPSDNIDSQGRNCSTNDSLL

In assay [17] the target is D(2) dopamine receptor (Homo sapiens) (UniProt P14416). The experiment in a line: Dopamine D2 receptor (DRD2) small molecule agonists, cell-based qHTS assay (AID 1963594). Also: nearly all actives have a fitted effect of over 35% in size. In short, it runs like this: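 HEK293 cells stably expressing human DRD2, pre-treated with PDE inhibitor Ro20-1724 (0.1 mM final) and compound 10 min at room temperature, then stimulated with NKH477 (200nM […]) for 30 min. cAMP read by HTRF (665/620 nm).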
D(2) dopamine receptor (Homo sapiens), sequence (P14416 whole entry, looked up): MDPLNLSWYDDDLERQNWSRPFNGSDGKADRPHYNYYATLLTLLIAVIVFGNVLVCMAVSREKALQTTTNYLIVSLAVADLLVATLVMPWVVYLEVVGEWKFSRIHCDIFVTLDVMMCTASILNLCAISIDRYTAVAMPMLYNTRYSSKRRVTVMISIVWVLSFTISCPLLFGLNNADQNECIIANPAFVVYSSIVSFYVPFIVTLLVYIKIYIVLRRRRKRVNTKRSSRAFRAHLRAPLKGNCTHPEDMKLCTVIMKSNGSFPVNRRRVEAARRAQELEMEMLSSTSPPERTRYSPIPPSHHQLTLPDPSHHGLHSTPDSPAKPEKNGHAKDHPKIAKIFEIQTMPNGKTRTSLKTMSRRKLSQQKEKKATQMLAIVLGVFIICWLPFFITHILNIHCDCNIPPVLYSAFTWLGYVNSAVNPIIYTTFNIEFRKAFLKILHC

The target in assay [18] is Beta-2 adrenergic receptor (Homo sapiens) (UniProt P07550). The experiment in a line: Adrenergic beta2 receptor (ADRB2) small molecule agonists, cell-based qHTS assay (AID 1963593).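 Also: CHO cells stably overexpressing human ADRB2.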 In short, it runs like this: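 CHO cells stably over-expressing ADRB2 were plated overnight at 37C, then dosed with compounds plus a stimulation mix containing 100uM IBMX and 25uM Ro-20-1724 for 0.5hr at room temperature. cAMP was measured by HTRF competition, 1hr.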

Assay [19] concerns the target D(2) dopamine receptor (Homo sapiens) (UniProt P14416). As to the kind of experiment: Dopamine D2 receptor (DRD2) small molecule antagonists, cell-based qHTS assay (AID 1963595; active = well fitted inhibition curve with a large enough effect in the signal ratio in the repeat runs, with a control signal flat; the % refers to the signal ratio). The method, boiled down: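 HTRF cAMP read-out at 665 and 620 nm emission (340 nm excitation). Antagonist mode: compounds were tested against 12 nM quinpirole in DRD2-HEK293 cells, with 200 nM NKH477 raising cAMP and 0.1 mM Ro20-1724 blocking its breakdown.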

In PubChem BioAssay (Tox21) one finds Potency data, which are given here for three molecules.

Records with an inconclusive call do not appear. The source made the active and inactive calls. Unless noted, calls follow the shape of the full dose curve.

5-hydroxytryptamine receptor 2A (Homo sapiens), sequence (P28223 whole entry, looked up): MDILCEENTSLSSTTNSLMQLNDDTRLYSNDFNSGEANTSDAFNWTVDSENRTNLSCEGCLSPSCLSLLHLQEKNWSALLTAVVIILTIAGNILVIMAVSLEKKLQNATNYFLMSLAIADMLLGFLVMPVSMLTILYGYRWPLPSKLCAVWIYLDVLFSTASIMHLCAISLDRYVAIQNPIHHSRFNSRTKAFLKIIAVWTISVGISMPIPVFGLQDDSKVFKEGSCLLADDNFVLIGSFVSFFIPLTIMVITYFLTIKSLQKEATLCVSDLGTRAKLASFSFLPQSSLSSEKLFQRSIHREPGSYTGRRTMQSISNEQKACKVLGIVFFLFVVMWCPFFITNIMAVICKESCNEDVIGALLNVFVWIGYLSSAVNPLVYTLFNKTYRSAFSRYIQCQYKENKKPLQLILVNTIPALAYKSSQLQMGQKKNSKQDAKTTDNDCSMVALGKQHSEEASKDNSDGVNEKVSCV
Gonadotropin-releasing hormone receptor (Homo sapiens), sequence (P30968 whole entry, looked up): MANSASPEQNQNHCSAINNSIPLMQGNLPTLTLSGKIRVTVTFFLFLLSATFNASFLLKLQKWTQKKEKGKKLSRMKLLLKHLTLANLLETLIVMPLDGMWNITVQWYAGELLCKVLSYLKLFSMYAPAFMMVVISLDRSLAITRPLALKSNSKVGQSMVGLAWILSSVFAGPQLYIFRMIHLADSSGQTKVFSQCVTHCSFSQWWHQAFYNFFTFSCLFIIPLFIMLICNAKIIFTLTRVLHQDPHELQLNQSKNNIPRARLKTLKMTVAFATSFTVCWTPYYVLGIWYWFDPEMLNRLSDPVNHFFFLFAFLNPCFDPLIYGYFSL
Muscarinic acetylcholine receptor M1 (Homo sapiens), sequence (P11229 whole entry, looked up): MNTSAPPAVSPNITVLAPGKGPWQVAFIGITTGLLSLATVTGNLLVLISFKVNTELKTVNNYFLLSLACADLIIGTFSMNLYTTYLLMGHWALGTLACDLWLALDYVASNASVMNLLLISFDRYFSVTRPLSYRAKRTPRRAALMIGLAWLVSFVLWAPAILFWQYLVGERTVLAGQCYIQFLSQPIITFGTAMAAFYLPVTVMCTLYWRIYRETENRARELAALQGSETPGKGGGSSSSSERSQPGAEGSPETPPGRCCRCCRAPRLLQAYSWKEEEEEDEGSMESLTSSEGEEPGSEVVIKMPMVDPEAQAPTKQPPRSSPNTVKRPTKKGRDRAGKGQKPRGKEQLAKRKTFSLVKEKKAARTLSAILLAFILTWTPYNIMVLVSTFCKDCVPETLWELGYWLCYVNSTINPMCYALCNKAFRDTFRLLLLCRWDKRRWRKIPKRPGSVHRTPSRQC
KiSS-1 receptor (Homo sapiens), sequence (Q969F8 whole entry, looked up): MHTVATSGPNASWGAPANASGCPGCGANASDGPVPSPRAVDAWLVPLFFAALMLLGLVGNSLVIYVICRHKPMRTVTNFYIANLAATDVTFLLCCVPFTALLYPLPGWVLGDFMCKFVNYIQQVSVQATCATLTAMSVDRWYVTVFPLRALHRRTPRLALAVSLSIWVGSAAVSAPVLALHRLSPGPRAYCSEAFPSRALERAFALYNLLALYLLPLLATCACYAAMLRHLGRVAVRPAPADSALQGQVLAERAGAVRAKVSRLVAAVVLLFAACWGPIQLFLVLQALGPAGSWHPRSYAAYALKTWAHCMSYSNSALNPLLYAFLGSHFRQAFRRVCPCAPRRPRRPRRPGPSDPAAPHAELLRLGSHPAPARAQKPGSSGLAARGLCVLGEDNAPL

For the molecule `CCCCOC(=O)c1ccccc1C(=O)OCC(CC)CCCC` (stereo not drawn), the Potency in assay [1] was 43.3 µM (active). In addition, the Potency result in [2], in assay [3], in [4], in assay [5], in assay [6] and in assay [7] was “inactive” throughout. In addition, the Potency entry in assay [8], in [9], in assay [10], in [11], in assay [12] and in assay [13] was “inactive” throughout. The Potency entry in assay [14], in [15], in assay [16] and in assay [17] was “inactive” throughout.

With `CCC1OCC(COc2ccc(Oc3ccccc3)cc2)O1` (stereo not drawn), in assay [1], the Potency is 68.6 µM (active). In addition, the Potency result in assay [2], in assay [3], in assay [4], in assay [5], in assay [6] and in assay [8] was “inactive” each time. The Potency entry in [9], in assay [10], in assay [11], in assay [12], in [14] and in assay [15] was “inactive” in each case. Moreover, the Potency result in assay [16], in [18], in assay [17] and in assay [19] was “inactive” throughout.

Take `CC1=C(/C=C/C(C)=C/C=C/C(C)=C\C=O)C(C)(C)CCC1`: in assay [1], the Potency was 64.9 µM (active). Also, the Potency result in [2], in [3], in assay [4], in [5], in [6] and in assay [8] was “inactive” each time. Besides, the Potency result in assay [10], in assay [11], in assay [12], in [13], in [16] and in [17] was “inactive” in each case. In addition, in [19], the Potency entry was “inactive”.
